From ChEMBL document CHEMBL1961873, “Compounds: GSK PKIS; Assays: Nanosyn kinase panel” (2012)
Several values for one entry are separate records, joined by “and”; a condition that tells them apart may be missing. Equal entries are not always repeated.

How the values were obtained:
[1] = target: T1, Inhibitor of nuclear factor kappa-B kinase subunit epsilon (Homo sapiens) (UniProt Q14164); details: at 1 µM;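 further: reported values are averaged percent inhibition figures against human IKKε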
T1 sequence (whole entry): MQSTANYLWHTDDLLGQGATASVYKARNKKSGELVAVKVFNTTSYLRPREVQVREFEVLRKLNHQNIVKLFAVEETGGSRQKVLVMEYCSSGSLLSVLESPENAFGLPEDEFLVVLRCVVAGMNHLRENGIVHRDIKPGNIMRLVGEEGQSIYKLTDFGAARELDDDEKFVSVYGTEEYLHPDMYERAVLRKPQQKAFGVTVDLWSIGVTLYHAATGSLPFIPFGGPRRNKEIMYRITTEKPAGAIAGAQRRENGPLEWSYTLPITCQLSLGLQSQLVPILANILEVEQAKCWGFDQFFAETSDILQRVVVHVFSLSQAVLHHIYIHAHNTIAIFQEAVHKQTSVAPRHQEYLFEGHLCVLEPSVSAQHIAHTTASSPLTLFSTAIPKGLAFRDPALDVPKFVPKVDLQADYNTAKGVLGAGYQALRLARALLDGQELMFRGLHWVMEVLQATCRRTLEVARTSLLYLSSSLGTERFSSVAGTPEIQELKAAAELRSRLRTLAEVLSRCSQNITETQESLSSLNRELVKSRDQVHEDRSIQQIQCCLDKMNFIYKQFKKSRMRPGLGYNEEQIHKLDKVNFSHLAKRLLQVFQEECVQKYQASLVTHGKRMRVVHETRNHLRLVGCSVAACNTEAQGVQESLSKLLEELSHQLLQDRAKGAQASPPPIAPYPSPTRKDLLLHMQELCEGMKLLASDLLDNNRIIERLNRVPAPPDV

[2] = target: T2, Serine/threonine-protein kinase Nek1 (Homo sapiens) (UniProt Q96PY6); details: at 0.1 µM
T2 sequence (whole entry): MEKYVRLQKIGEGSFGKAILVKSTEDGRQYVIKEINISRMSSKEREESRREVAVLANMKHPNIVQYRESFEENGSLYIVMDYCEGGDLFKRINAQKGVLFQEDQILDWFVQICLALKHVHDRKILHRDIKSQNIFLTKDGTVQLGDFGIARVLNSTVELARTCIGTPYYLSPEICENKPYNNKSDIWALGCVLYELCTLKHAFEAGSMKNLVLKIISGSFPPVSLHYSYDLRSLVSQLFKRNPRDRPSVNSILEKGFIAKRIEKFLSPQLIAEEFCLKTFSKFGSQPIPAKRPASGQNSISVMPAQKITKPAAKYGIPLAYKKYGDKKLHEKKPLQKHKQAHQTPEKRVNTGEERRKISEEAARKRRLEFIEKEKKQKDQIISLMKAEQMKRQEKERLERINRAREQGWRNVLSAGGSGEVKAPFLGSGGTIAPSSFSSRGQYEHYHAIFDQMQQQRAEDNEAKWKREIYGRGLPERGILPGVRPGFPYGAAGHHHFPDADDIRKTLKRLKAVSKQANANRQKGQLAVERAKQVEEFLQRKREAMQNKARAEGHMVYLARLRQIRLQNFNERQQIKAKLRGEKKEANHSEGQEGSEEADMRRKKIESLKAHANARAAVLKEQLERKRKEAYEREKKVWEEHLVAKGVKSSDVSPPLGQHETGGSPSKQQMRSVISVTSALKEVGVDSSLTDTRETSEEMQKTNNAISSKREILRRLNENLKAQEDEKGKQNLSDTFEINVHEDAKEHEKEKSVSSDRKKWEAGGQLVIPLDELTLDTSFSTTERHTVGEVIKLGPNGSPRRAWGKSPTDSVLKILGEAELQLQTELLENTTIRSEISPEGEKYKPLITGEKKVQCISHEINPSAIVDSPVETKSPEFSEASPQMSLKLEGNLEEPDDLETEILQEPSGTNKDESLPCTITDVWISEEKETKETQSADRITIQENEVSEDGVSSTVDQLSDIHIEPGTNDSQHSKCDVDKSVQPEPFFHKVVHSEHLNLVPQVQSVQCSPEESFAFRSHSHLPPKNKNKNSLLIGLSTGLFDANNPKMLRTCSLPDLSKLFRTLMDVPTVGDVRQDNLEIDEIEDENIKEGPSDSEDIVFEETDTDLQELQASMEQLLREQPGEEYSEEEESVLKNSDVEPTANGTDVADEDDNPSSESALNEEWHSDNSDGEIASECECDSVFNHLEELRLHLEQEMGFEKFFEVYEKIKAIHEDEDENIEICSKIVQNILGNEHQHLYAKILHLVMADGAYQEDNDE

[3] = target: T2, Serine/threonine-protein kinase Nek1 (Homo sapiens); details: at 1 µM
[4] = target: T3, Serine/threonine-protein kinase Nek2 (Homo sapiens) (UniProt P51955); details: at 0.1 µM
T3 sequence (whole entry): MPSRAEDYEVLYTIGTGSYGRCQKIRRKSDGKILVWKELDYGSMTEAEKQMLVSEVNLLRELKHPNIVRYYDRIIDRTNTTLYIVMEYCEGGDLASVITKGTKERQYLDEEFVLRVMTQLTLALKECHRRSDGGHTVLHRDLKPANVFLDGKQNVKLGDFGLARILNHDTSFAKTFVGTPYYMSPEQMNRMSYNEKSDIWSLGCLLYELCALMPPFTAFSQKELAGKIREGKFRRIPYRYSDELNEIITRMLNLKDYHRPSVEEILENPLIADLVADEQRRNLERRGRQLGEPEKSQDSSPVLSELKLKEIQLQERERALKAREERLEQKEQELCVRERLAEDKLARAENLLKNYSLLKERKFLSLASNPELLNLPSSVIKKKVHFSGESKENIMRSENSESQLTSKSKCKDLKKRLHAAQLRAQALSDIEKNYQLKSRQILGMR

[5] = target: T3, Serine/threonine-protein kinase Nek2 (Homo sapiens); details: at 1 µM
[6] = target: Serine/threonine-protein kinase Nek6 (Homo sapiens) (UniProt Q9HC98); details: at 0.1 µM
[7] = target: Serine/threonine-protein kinase Nek6 (Homo sapiens) (UniProt Q9HC98); details: at 1 µM
[8] = target: Serine/threonine-protein kinase Nek7 (Homo sapiens) (UniProt Q8TDX7); details: at 0.1 µM
[9] = target: Serine/threonine-protein kinase Nek7 (Homo sapiens) (UniProt Q8TDX7); details: at 1 µM
[10] = target: T4, Serine/threonine-protein kinase Nek9 (Homo sapiens) (UniProt Q8TD19); details: at 0.1 µM
T4 sequence (whole entry): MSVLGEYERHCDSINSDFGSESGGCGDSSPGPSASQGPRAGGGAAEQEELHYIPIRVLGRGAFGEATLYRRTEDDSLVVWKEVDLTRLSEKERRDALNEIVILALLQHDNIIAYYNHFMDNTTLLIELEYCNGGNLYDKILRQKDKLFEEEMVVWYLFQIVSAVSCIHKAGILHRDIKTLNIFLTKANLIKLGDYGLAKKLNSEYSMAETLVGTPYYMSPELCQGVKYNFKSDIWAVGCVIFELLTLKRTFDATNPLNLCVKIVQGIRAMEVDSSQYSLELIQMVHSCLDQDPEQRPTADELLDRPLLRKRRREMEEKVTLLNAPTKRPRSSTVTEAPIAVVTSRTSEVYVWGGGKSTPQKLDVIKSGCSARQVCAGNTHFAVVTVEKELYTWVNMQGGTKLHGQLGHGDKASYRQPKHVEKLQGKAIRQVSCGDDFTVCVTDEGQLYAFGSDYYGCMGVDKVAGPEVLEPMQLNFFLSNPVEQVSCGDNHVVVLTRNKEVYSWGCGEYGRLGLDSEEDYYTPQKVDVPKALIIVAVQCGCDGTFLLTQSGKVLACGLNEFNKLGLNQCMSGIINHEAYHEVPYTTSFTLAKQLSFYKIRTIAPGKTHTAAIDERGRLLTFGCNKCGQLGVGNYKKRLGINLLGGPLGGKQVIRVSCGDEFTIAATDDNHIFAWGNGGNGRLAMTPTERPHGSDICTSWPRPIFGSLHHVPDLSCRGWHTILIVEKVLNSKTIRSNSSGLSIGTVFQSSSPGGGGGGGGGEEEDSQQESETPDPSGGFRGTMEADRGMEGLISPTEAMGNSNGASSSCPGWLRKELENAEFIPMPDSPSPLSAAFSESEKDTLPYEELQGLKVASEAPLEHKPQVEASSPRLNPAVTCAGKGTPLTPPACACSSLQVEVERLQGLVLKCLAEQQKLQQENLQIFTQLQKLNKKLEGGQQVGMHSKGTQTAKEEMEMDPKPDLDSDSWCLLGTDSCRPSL

[11] = target: T4, Serine/threonine-protein kinase Nek9 (Homo sapiens); details: at 1 µM
[12] = target: Serine/threonine-protein kinase PLK1 (Homo sapiens) (UniProt P53350); details: at 0.1 µM
[13] = target: Serine/threonine-protein kinase PLK1 (Homo sapiens) (UniProt P53350); details: at 1 µM
[14] = target: T5, Dual specificity protein kinase TTK (Homo sapiens) (UniProt P33981); details: at 0.1 µM
T5 sequence (whole entry): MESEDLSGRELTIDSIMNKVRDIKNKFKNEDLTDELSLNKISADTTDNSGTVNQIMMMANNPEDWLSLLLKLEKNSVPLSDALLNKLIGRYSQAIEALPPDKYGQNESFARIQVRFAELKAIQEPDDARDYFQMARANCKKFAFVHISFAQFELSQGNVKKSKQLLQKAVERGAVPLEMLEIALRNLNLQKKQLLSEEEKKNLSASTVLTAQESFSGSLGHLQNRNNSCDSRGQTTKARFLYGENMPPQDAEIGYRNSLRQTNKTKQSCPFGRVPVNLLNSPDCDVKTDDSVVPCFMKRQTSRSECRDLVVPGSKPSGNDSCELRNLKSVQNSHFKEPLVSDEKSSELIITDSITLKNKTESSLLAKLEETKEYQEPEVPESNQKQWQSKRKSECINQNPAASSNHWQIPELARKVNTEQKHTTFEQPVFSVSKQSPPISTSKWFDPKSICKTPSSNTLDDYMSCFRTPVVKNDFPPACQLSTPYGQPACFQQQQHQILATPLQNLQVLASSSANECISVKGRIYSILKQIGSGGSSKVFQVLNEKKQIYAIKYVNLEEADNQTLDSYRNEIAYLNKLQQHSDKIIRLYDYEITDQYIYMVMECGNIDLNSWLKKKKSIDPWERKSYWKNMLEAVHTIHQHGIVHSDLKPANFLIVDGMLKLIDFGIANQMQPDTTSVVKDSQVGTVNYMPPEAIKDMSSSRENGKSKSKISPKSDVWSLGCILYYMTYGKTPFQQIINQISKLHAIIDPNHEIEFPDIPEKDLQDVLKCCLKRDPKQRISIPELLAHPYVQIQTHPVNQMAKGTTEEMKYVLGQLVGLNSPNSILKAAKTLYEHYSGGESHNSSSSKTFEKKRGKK

[15] = test system: T6, Receptor-type tyrosine-protein kinase FLT3 (Homo sapiens), P36888 [D835Y]; details: at 1 µM
T6 sequence (whole entry): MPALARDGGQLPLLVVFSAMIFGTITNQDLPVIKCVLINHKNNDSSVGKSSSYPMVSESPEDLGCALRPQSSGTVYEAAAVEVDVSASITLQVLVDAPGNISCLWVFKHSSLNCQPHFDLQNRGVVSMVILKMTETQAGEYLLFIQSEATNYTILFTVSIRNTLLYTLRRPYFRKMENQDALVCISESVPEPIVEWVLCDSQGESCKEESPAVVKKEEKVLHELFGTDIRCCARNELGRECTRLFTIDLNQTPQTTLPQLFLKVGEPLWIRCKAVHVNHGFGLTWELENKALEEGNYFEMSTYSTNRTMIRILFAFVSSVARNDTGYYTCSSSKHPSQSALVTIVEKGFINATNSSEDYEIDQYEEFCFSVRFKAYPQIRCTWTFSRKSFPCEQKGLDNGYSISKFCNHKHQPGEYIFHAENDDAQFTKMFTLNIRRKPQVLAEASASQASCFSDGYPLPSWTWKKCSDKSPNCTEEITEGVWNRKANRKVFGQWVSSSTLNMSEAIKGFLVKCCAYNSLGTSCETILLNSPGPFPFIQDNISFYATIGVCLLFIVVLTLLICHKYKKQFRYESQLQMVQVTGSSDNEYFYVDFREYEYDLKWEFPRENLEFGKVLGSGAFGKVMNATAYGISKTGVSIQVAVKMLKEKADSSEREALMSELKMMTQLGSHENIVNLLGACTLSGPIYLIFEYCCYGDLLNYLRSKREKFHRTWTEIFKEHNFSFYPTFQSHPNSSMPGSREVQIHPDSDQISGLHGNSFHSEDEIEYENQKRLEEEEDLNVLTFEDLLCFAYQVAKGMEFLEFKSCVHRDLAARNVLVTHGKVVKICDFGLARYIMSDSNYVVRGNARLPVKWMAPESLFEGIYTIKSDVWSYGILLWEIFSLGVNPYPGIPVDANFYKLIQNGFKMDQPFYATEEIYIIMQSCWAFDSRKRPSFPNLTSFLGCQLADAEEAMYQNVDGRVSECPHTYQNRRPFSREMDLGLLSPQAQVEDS

[16] = target: Vascular endothelial growth factor receptor 3 (Homo sapiens) (UniProt P35916); details: at 0.1 µM
[17] = target: Vascular endothelial growth factor receptor 3 (Homo sapiens) (UniProt P35916); details: at 1 µM
[18] = target: Macrophage colony-stimulating factor 1 receptor (Homo sapiens) (UniProt P07333); details: at 0.1 µM
[19] = target: Macrophage colony-stimulating factor 1 receptor (Homo sapiens) (UniProt P07333); details: at 1 µM
[20] = target: Tyrosine-protein kinase Fyn (Homo sapiens) (UniProt P06241); details: at 0.1 µM
Chain of Tyrosine-protein kinase Fyn (Homo sapiens) (P06241 2-537 limits assumed): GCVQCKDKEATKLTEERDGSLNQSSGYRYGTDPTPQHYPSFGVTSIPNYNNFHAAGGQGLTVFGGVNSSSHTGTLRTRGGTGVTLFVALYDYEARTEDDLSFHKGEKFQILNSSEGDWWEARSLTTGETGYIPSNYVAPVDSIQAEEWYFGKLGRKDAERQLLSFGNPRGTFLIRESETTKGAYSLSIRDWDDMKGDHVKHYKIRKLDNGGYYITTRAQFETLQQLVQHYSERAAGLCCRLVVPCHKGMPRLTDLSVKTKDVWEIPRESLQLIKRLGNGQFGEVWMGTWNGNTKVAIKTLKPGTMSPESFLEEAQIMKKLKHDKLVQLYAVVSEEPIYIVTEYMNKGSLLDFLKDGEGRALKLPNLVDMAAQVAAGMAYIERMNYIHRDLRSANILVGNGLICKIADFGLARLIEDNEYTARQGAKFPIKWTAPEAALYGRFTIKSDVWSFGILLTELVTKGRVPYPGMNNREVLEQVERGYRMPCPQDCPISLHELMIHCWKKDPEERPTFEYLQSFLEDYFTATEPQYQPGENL

Chain of Serine/threonine-protein kinase Nek7 (Homo sapiens) (Q8TDX7 whole entry, looked up): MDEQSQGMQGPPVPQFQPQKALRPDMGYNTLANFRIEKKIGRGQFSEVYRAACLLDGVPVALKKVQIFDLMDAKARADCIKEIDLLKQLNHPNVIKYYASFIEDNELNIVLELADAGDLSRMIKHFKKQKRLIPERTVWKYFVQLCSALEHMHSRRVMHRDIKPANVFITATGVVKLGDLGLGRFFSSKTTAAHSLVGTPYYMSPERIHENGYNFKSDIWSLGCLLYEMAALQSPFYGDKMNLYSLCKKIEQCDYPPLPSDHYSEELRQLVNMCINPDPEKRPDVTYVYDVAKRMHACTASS
Chain of Serine/threonine-protein kinase PLK1 (Homo sapiens) (P53350 whole entry): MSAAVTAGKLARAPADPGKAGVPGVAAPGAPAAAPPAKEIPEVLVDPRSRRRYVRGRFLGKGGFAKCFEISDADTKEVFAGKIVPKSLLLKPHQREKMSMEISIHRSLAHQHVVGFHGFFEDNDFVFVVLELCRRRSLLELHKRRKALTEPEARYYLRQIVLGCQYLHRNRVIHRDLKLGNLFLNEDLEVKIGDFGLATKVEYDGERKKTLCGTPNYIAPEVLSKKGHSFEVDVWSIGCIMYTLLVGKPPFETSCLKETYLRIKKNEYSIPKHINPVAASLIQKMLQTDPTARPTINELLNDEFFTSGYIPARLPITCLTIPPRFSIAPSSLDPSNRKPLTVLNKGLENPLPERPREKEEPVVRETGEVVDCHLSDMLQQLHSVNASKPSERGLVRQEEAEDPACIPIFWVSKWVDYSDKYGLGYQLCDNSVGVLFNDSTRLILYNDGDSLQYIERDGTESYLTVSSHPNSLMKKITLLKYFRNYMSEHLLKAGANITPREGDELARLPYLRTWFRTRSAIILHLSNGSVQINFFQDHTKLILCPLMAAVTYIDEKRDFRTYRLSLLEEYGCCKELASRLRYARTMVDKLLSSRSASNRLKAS
Chain of Serine/threonine-protein kinase Nek6 (Homo sapiens) (Q9HC98 whole entry): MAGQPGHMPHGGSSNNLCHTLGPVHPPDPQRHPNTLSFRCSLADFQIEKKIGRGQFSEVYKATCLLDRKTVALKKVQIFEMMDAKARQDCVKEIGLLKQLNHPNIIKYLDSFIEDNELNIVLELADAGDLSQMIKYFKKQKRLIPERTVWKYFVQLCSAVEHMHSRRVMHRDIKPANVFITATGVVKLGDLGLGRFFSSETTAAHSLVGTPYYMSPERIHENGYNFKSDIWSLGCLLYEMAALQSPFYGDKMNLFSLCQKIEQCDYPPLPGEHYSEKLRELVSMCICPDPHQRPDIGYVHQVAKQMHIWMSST
Chain of Vascular endothelial growth factor receptor 3 (Homo sapiens) (P35916 whole entry): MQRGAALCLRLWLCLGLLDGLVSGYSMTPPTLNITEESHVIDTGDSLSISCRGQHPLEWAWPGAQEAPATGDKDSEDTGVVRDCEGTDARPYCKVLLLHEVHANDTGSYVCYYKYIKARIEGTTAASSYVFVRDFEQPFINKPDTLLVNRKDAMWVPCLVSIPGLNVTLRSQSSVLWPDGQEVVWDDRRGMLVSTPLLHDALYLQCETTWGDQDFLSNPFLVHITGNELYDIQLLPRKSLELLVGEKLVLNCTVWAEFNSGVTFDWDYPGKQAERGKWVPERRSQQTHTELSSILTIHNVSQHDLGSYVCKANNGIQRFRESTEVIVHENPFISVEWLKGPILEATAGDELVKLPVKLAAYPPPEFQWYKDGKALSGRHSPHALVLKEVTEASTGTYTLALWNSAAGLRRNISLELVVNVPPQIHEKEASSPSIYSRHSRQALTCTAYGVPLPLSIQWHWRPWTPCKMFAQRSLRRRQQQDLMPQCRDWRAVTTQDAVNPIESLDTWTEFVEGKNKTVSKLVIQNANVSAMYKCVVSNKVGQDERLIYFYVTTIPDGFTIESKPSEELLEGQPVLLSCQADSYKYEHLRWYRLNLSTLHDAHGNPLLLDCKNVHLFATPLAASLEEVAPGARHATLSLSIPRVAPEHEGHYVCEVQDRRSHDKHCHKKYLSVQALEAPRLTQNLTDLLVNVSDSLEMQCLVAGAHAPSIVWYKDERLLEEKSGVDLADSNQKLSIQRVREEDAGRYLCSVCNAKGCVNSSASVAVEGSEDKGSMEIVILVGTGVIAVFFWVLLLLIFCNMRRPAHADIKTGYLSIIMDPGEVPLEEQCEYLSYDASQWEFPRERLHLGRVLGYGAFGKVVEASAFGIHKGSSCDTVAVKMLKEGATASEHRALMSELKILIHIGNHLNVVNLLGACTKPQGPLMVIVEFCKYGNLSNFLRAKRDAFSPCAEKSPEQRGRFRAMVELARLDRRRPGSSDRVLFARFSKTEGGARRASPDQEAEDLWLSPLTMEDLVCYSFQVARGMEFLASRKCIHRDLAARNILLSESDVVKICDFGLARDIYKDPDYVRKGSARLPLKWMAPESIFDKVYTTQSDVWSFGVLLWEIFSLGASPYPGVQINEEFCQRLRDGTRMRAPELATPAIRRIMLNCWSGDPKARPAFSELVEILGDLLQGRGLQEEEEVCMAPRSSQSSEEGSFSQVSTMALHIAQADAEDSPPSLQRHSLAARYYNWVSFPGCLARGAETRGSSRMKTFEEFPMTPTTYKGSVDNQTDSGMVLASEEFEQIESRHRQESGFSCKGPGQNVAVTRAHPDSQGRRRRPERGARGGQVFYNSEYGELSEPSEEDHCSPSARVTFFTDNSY
Chain of Macrophage colony-stimulating factor 1 receptor (Homo sapiens) (P07333 whole entry): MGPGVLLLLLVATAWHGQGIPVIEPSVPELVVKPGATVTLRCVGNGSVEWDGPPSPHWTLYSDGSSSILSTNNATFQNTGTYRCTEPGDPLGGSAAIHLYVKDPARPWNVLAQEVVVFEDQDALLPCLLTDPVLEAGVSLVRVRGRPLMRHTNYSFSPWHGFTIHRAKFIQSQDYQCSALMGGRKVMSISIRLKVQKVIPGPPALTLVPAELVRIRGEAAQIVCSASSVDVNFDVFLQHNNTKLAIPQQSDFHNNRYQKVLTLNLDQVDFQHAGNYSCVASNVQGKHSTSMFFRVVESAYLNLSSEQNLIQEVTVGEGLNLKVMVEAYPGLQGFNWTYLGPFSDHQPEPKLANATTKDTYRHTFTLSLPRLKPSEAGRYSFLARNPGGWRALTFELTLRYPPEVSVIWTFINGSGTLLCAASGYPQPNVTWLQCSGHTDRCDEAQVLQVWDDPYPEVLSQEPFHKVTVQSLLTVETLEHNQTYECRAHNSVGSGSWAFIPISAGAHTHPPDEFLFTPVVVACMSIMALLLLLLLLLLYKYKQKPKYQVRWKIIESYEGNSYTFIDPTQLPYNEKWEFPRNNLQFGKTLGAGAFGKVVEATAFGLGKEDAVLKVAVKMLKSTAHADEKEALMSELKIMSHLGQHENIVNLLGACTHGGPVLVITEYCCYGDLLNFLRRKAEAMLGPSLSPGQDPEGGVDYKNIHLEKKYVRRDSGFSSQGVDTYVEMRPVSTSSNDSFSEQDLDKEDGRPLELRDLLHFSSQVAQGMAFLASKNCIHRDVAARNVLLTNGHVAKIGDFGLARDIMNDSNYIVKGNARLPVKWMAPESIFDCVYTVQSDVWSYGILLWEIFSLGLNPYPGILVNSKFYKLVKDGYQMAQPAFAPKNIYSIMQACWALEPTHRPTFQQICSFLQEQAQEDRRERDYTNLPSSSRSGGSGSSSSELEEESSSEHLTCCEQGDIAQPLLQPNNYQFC

For `Nc1ncnc2occ(-c3ccc(NC(=O)Nc4cc(C(F)(F)F)ccc4F)cc3)c12`, the inhibition [1] was 11.5% and 1.35%, the inhibition [2] was 4.57% and -0.38% and the inhibition [3] was 34.7% and 18.1%. The inhibition [4] was 1.72% and -2.9%, the inhibition [5] was -2.44% and -3.79% and the inhibition [6] was 2.68% and -0.01%. The inhibition [7] was -0.68% and -1.16%, the inhibition [8] was 2.87% and -5.06% and the inhibition [9] was -8.19% and -5.1%. For the same molecule, the inhibition [10] was 5.05% and 5.01%, the inhibition [11] was 4.68% and 3.35% and the inhibition [12] was 2.14% and -0.72%. For the same molecule, the inhibition [13] was 1.27% and 0.12%, the inhibition [14] was 1.69% and 5.46% and the inhibition [15] was 35.4% and 26.1%. The inhibition [16] was 44.8% and 23.6%, the inhibition [17] was 97.2% and 75.5% and the inhibition [18] was 91.2% and 83.5%. The inhibition [19] was 96.1% and 81.2% and the inhibition [20] was 2.34% and 3.05%.
